Screening data as filed in PubChem.
STK33 kin inh = blocks human STK33 kinase activity | Q9BYT3 | ADP-Glo luminescence, MBP substrate | inhibition, % at 12.5 µM | 27,000 compounds, 0.44% hits; in the data active = inhibition above about 20%
Target sequence (Q9BYT3 whole entry, looked up): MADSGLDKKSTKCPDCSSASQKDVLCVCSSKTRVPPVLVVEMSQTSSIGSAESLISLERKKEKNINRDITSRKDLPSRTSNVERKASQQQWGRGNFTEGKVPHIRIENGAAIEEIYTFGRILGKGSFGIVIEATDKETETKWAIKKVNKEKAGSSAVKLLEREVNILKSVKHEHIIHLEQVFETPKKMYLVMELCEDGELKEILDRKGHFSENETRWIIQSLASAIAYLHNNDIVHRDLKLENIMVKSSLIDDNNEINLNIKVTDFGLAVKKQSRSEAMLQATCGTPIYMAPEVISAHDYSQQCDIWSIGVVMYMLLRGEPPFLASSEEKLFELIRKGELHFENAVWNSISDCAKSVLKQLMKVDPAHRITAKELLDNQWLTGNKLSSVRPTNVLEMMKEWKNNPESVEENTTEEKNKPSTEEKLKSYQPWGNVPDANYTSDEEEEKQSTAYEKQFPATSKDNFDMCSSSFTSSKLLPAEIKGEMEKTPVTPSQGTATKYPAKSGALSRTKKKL
ID4 SMM = ID4 (human) binding. small molecule microarray, Flag-ID4 binding, fluorescence F/B. AID 624137. 31,000 compounds, 1.2% hits. calls only. P47928; call rule not given here;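 note: a binder raises fluorescence above local background on the spot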
* hit, by the source's call; i = inactive; / = no result shown; + = active, no number. The full list was thinned out, with hits kept by preference.

SMILES	STK33 kin inh	ID4 SMM
CN(C)CCCn1cc(C2=C(c3c[nH]c4ccccc34)C(=O)NC2=O)c2ccccc21	114*	i
C[C@@H]1CN([C@@H](C)CO)C(=O)c2cc(NC(=O)c3ccncc3)ccc2O[C@@H](C)CCCCO[C@H]1CN(C)C(=O)Cc1ccccc1	/	+
CCN1CCCC1CNC(=O)C(NC(=O)c1ccc(C23CC4CC(CC(C4)C2)C3)cc1)C(C)C (centres undefined)	/	i
COc1cccc2c1oc(=O)c1c(NC(C)=O)nc(-c3cccs3)nc12	/	i
CNC[C@H]1Oc2ccc(NC(=O)c3ccncc3)cc2C(=O)N([C@H](C)CO)C[C@@H]1C	/	+
C[C@@H]1CN([C@@H](C)CO)C(=O)c2cc(-c3ccccc3)cnc2O[C@H]1CN(C)C(=O)c1cccc(F)c1	/	i
CNC[C@H]1Oc2ccc(NC(=O)c3ccncc3)cc2C(=O)N([C@@H](C)CO)C[C@@H]1C	0	/
N#Cc1cccc(NC(=O)CCCN2C(=O)c3ccccc3C2=O)c1	0	+
O=c1[nH]c2ccccc2c(=O)n1CCCO	16	i
OCCCn1c(-c2ccccc2)cn2c3ccccc3nc12	3	i
CCc1ccc2[nH]c(C(=O)Nc3ccccc3C(C)CC)cc2c1 (centres undefined)	/	i
COc1ccccc1OCC(=O)Nc1cc(-c2nc3ccccc3[nH]2)ccc1C	3	+
C[C@@H]1CCCCO[C@H](CN(C)S(=O)(=O)c2cccs2)[C@@H](C)CN([C@H](C)CO)C(=O)c2cc(NC(=O)CCC(F)(F)F)ccc2O1	-4	/
COc1cc(CNC23CC4CC(CC(C4)C2)C3)ccc1OCC(N)=O	9	+
O=C(O)C1C2C=CC(O2)C1C(=O)Nc1ccc(S(=O)(=O)N2CCc3ccccc32)cc1 (centres undefined)	-2	+
C[C@@H]1CN([C@@H](C)CO)C(=O)c2cc(NC(=O)c3ccncc3)ccc2O[C@@H](C)CCCCO[C@H]1CN(C)C(=O)Nc1cccc2ccccc12	/	i
C=CCN(CC=C)C(=O)Cc1ccc(Br)cc1	/	i
C[C@@H]1CN([C@@H](C)CO)C(=O)CCCn2nncc2CO[C@@H]1CN(C)C(=O)Nc1ccccc1F	0	i
O=C(CSc1ncnc2sc(-c3ccccc3)cc12)Nc1ccccc1C(F)(F)F	0	i
COc1c(O)cc2oc(-c3ccc(O[C@@H]4O[C@H](CO)[C@@H](O)[C@H](O)[C@H]4O)cc3)cc(=O)c2c1O	51*	i
C[C@H](CO)N1C[C@H](C)[C@@H](CN(C)Cc2ccc(Oc3ccccc3)cc2)OCc2cnnn2CCCC1=O	0	i
O=C(Cn1c(COc2ccccc2)nc2ccccc21)N1CCOCC1	1	i
Cn1c(=O)c2[nH]c(-c3ccc(Cl)cc3)c(O)c2n(C)c1=O	/	i
CNC[C@@H]1Oc2c(NC(=O)c3ccc(-c4nccs4)cc3)cccc2C(=O)N([C@H](C)CO)C[C@@H]1C	/	i
COC(=O)Nc1sc2c(c1C(=O)NCc1ccco1)CCCC2	3	+
SMILES	STK33 kin inh	ID4 SMM
C=C1C(=O)OC2CC1C(OC(C)=O)C/C(C)=C\CC/C(C)=C\CC[C@]2(C)O (some centres undefined)	2	/
S=C(CC(=S)N1CCOCC1)N1CCOCC1	-3	/
CCOCCCNc1nc2c([nH]1)c(=O)n(C)c(=O)n2C	-3	i
O=C(Cn1cc(Br)c([N+](=O)[O-])n1)Nc1ccccc1F	2	i
O=C(CCN1C(=O)c2ccccc2C1=O)Nc1ccc(-c2nc3ccccc3[nH]2)cc1	7	i
C/C=C(/C)C(=O)O[C@H]1[C@H](OC(=O)/C(C)=C\C)[C@]2(CO)[C@H](O)C[C@]3(C)C(=CCC4[C@@]5(C)CC[C@H](OC6OC(C(=O)O)C(O)C(OC7OC(C)C(O)C(OC8OC(CO)C(O)C(O)C8O)C7O)C6O)C(C)(C)C5CC[C@]43C)[C@@H]2CC1(C)C (some centres undefined)	-3	/
COC(=O)c1cc(OC)c(OC)cc1NC(=O)CCN1C(=O)c2ccccc2C1=O	0	i
Cc1ccc(S(=O)(=O)N2CCCC(C(=O)Nc3ccc4c(c3)OCCO4)C2)cc1 (centres undefined)	3	i
COc1ccc(N2C(=O)CC(SCC(=O)Nc3ccc(C)c(C)c3)C2=O)cc1 (centres undefined)	-3	i
COc1cc(NC(=O)CN(C)S(=O)(=O)c2ccc(C)cc2)c(OC)cc1Cl	-1	i
CCn1c(SCC(=O)Nc2ccc(C)cc2)nnc1-c1ccc(N)cc1	-1	i
CCn1c(O)c(/C=C2/C=CC=N2)c(=O)[nH]c1=S	/	i
O=C(O)CCC(=O)Nc1ccc(-c2nc3ccc(C(=O)c4ccccc4)cc3[nH]2)cc1	3	+
O=C(CC1(O)C(=O)N(Cc2ccccc2)c2ccccc21)c1ccccc1[N+](=O)[O-] (centres undefined)	1	i
O=C(Nc1cccc(NC(=O)c2ncn[nH]2)c1)c1cccc(Cl)c1	32*	i
O=C(c1ccc(F)cc1)C1CCN(CCn2c(=O)[nH]c3ccccc3c2=O)CC1	4	+
CCc1c(C#N)c(SCC(=O)c2c(C)[nH]c3ccccc23)nc2c1C(=O)CC(C)(C)C2	-4	i
CCC(=O)N(C)C[C@@H]1Oc2cc(C#CC3CC3)ccc2S(=O)(=O)N([C@@H](C)CO)C[C@H]1C	/	+
CS(=O)(=O)Nc1ccc(C(=O)NCc2cccnc2)cc1	0	i
CSc1ccc(C2C(C(=O)c3sc(C)nc3C)C(=O)C(=O)N2Cc2cccnc2)cc1 (centres undefined)	-1	+
C/C=C/c1ccc2c(c1)O[C@H](CN(C)S(=O)(=O)c1ccccc1OC)[C@H](C)CN([C@@H](C)CO)S2(=O)=O	/	+
CNC[C@@H]1Oc2c(NC(=O)c3ccc(-c4nccs4)cc3)cccc2C(=O)N([C@H](C)CO)C[C@H]1C	/	+
CCNC(=O)c1c(NC(=O)c2ccccc2[N+](=O)[O-])sc2c1CCCC2	-3	i
COc1ccc(-c2cn(CCNC(=O)[C@H](Cc3ccccc3)NS(=O)(=O)c3ccc(C)cc3)nn2)cc1OC	/	+
OC(COc1ccc(Cl)cc1)Cn1cnc(-c2ccccc2)c1 (centres undefined)	21*	i
O=C(CS)NCCCCCCNC(=O)[C@H]1C[C@H]2C(=O)NCC(=O)N2[C@H]1c1cccc(OCCO)c1	-2	/
COC(=O)CCCCCCC(=O)Nc1ccc(C2OC(CN(C)Cc3ccccc3)CC(c3ccccc3)O2)cc1 (centres undefined)	/	i
Cc1ccc(-c2nnc3c4ccccc4c(C)nn23)cc1S(=O)(=O)NCC1CCCO1 (centres undefined)	-1	i
Cc1ccc(S(=O)(=O)Nc2c(C)[nH]c(=O)[nH]c2=O)cc1C	0	+
CCCCC/C=C\C/C=C\CCCCCCCC(=O)O	0	/
